IL1B secr inh – qHTS for Inhibitors of Inflammasome Signaling: IL-1-beta AlphaLISA Primary Screen; actives 4.7% (n = 360,000); THP-1 LPS/ATP IL-1B secretion, AlphaLISA, 16 h; stronger effect = lower value; activity change, % at 57.5 µM; in the data active = activity change below about -50%; inconclusive = mostly about -30% to -49%
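Secreted IL-1B measured by AlphaLISA bead assay after 16 h compound exposure of THP-1 cells; compounds (final up to 57.5 uM) added 1 h before LPS (250 ng/mL) and ATP (1.25 mM) stimulation; lower signal means less secretion.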
HT1080 IDH1KD tx – qHTS for induction of synthetic lethality in tumor cells producing 2HG: qHTS for the HT-1080-IDH1KD cell line. Potency, µM (top dose mostly 46.1 µM), for inactives: at the highest dose activity, negative = toxicity, hits mostly cytotoxic. AID 686971, 2013. HT-1080 IDH1 knockdown viability, ATP luminescence, 48 h. actives 2% (n = 360,000);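 note: potency is the fitted concentration of half-maximal effect; 0% = DMSO wells and -100% = cell-free medium wells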
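Luminescent ATP read-out (CellTiter-Glo, 10 min at room temperature) after 48 h compound exposure at 37 °C gave viability of IDH1-knockdown HT-1080 cells. Activity was normalised to DMSO and cell-free wells, then fitted as concentration-response curves.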
HT1080NT lethal – qHTS for induction of synthetic lethality in tumor cells producing 2HG: qHTS for the HT-1080-NT fibrosarcoma cell line; Potency, µM (top dose mostly 46.1 µM), without a hit: at the top dose activity, negative = less viability, usual class: cytotoxic; actives 1.6% (n = 360,000); HT-1080-NT fibrosarcoma viability, CellTiter-Glo ATP luminescence, 48 h;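 note: NT is the 2HG producing partner of a matched IDH1 knockdown line; potency is the fitted concentration of half-maximal effect; 0% = DMSO-treated cells and -100% = media-only wells without cells; nearly all actives have a fitted effect of over 55% in size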
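Compounds were tested in concentration-response format on HT-1080-NT cells for 48 hours at 37 degrees C. Cell viability came from CellTiter-Glo luminescence; curves were classified by r2, response magnitude and activity.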
KB-3-1 cytotox – qHTS assay for MDR1-selective chemotherapeutics: Primary screen using the parental adenocarcinoma cell KB-3-1; AID 1347075, 2019; KB-3-1 viability, CellTiter-Glo ATP luminescence, 72 h; actives 1.4% (n = 400,000); Potency, µM (series often up to 46.1 µM), most hits filed as cytotoxic; note: potency is the fitted concentration of half-maximal effect; nearly all actives have a fitted effect of over 60% in size
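Parental KB-3-1 viability, qHTS format: 72 h compound exposure, 37 °C; CellTiter-Glo; media-only wells and DMSO plates as controls; concentration-effect fits on corrected data.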
KB-V1 cytotox – qHTS assay for MDR1-selective chemotherapeutics: Primary screen using the drug-selected MDR subline cells KB-V1; KB-V1 MDR cells viability, CellTiter-Glo, 72 h; AID 1347076, 2019; Potency, µM (top dose mostly 46.1 µM), hits mostly cytotoxic; actives 3.4% (n = 400,000); note: potency is the fitted concentration of half-maximal effect; nearly all actives have a fitted effect of over 60% in size
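In this primary screen, KB-V1 cells overexpressing P-gp are incubated with library compounds (lowest to highest concentration) for 72 h at 37 degrees C before a luminescent ATP viability read.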
Active calls of the source: *; i = inactive; ? = inconclusive; / = not tested or not shown; [ ] = remark or other dose. An excerpt weighted towards active compounds, which were near 8.8% of everything screened. Unless noted, calls come from the whole dose curve; as a rule, active = well fitted curve in the direction sought with a large enough effect; inconclusive = small, poorly fitted or top-dose-only effect, or another doubt; inactive = no such curve, though single readings can be large; an effect the other way counts as inactive or inconclusive. Unless noted, % is set by controls: 0 for no effect and ±100 for the full control effect.

SMILES	IL1B secr inh	HT1080 IDH1KD tx	HT1080NT lethal	KB-3-1 cytotox	KB-V1 cytotox
Cc1ccc(-c2noc(-c3cccnc3NCc3ccco3)n2)cc1	/	/	/	i	i
CCOC(=O)c1ccc(NC(=S)N(CCCN(CC)CC)Cc2ccco2)cc1	-55*	-21%	-13%	i	i
Nc1nc(NCc2ccc(Cl)cc2)c2[nH]cnc2n1	/	/	/	i	i
O=C(NC(=S)NCc1ccccc1)c1ccccc1	-12	4%	1%	i	i
O=C(CSc1nn(-c2ccc(F)cc2)c(=S)s1)N1CCN(C(=O)c2ccco2)CC1	-79*	-25%	-48%	i	?
Cc1cccc(-c2nsc(SCC(=O)N3CCCC3)n2)c1	-21	-4%	1%	i	16µM*
COc1ccc(-c2cc(NC(C)=O)c3ncc(-c4cccc(C(C)=O)c4)n3c2)cc1OC	?	?	-23%	i	i
COc1ccc(NC(=O)CSc2c3c(nc4cc(Cl)ccc24)CCCC3)cc1OC	-103*	?	?	i	?
CCC(=O)OCCNc1cc(Sc2nc3ccccc3[nH]2)c2nonc2c1[N+](=O)[O-]	-101*	?	?	23µM*	i
Cc1nn(C)c(C)c1CN(C)C(=O)c1cnn2c1NC(c1ccccc1)CC2C(F)(F)F (stereo not given)	45	5%	1%	i	?
CC1CC1C(=O)OCC(=O)NNC(=O)c1ccc([N+](=O)[O-])cc1 (stereo not given)	16	9%	1%	i	i
Cc1ccc(NC(=S)N/N=C/c2c(Cl)cccc2Cl)c(C)c1	78	0.52µM*	?	0.58µM*	1.2µM*
CCC(C)n1c(=S)[nH]c2c(sc3ccc([N+](=O)[O-])cc32)c1=O (stereo not given)	23	-28%	-25%	?	?
Cc1cc(OCc2nc(N)nc(N)c2-c2ccc(Cl)c(Cl)c2)ccc1[N+](=O)[O-]	-53*	0.82µM*	?	2.1µM*	1µM*
O=C(COC(=O)c1ccccc1F)NC1CCCC1	7	17%	18%	i	?
Cc1cc(C)c(NS(=O)(=O)c2ccc3c(c2)NC(=O)CCS3)c(C)c1	0	-6%	-1%	?	?
S=C(Nc1ccccc1Cl)N(CCCN1CCOCC1)Cc1ccco1	9	11%	8%	i	21µM*
COC(=O)c1c(NC(=O)CSc2ccccc2N)sc(C)c1C	-62*	-3%	-7%	i	i
COc1cc(C(=O)NCC(c2ccc(N(C)C)cc2)N2CCc3ccccc32)cc(OC)c1OC (stereo not given)	/	/	/	i	i
Cc1cccc(C)c1NC1=NC2(CCCCC2)N=C(N)N1	?	6%	15%	i	i
N#C/C(=C\c1cccc([N+](=O)[O-])c1)c1nnc2n1CCCCC2	-91*	-21%	-15%	i	i
Cc1ccc(C(NC(=O)CN2C(=O)NC3(CCCC3)C2=O)c2ccccc2)cc1 (stereo not given)	-11	12%	2%	i	i
Cc1ccc2cc(CN(Cc3nnnn3C3CCCCC3)CC3CCCO3)c(=O)[nH]c2c1 (stereo not given)	-9	?	-2%	i	i
N/C(=N/OC(=O)c1ccccc1Cl)c1nonc1N	13	-1%	?	?	i
CC(C)(C)S(=O)N1Cc2cc(C(=O)N[C@@H]3CCN(Cc4ccccc4)C3)nc(-c3cccc(-c4cc5ccccc5o4)c3)c2[C@@H]1CCO (stereo not given in full)	?	?	?	i	?
SMILES	IL1B secr inh	HT1080 IDH1KD tx	HT1080NT lethal	KB-3-1 cytotox	KB-V1 cytotox
Cc1ccc(NC(=O)c2ccc(-c3ccccc3)s2)cc1	/	/	/	i	i
COc1ccc2nc(N3CCCC(C(=O)NCCCN4CCN(C)CC4)C3)sc2c1 (stereo not given)	-28	-2%	-8%	i	i
CCN1CCN(c2cc(-c3ccccc3)nc3cc(-c4cccc(F)c4)nn23)CC1	-62*	?	23µM*	?	?
NC(CSC(c1ccccc1)(c1ccccc1)c1ccccc1)C(=O)O (stereo not given)	10	?	?	3.7µM*	?
COc1ccc(NC(=O)CN2C(=O)CCn3nc(-c4cccn4C)cc32)cc1	/	/	/	i	i
Cn1c(-c2ccc3c(c2)OCO3)cnc1NCc1ccccc1	-10	?	?	?	13µM*
CC(C)[C@H](NC(=O)N1CC(=O)Nc2ccccc21)C(=O)N1CCC[C@H]1C(=O)O	-10	-1%	-1%	i	?
NC1=NC2(CCCCC2)N=C(Nc2ccc(Br)cc2)N1	-102*	-19%	-12%	23µM*	i
OC(COCc1cccs1)CN1CCN(c2cccc(C(F)(F)F)c2)CC1 (stereo not given)	i	6%	4%	i	23µM*
CCOc1ccc(-n2c(SCC(=O)N3CCC(C)CC3)nc3c([nH]c4ccccc43)c2=O)cc1	/	/	/	i	i
O=C(CN1CCN(S(=O)(=O)c2ccc(Cl)cc2)CC1)NC(=O)NC1CCCCC1	-17	-15%	-8%	?	2.3µM*
O=[N+]([O-])c1cc(C(F)(F)F)ccc1N1CCN(S(=O)(=O)c2ccc3c(c2)CCCC3)CC1	-6	3%	8%	?	5.2µM*
CN(C)c1ccc(-c2ccc3ccccc3n2)cc1	/	/	/	i	i
O=C(CN(C(=O)CSc1nnc(COc2ccccc2)o1)c1ccc(F)cc1)NC1CCCC1	-26	-7%	7%	i	i
COc1ccc(/C=N/NC(=O)c2nc(-c3ccccc3)cc(-c3ccccc3)n2)cc1OC	-50*	-7%	-10%	i	i
CCC(C)(C)NC(=O)CN(Cc1ccco1)C(=O)CCC(=O)Nc1nccs1	-2	10%	15%	i	i
COc1cc(/C=N/Nc2ccc(F)cc2F)cc(OC)c1O	-89*	?	-17%	i	i
CCOC(=O)C1=C(C)N(Cc2ccccc2)C(=O)NC1c1ccccc1OS(=O)(=O)c1ccccc1[N+](=O)[O-] (stereo not given)	?	0%	1%	?	7.3µM*
O=C(O)c1ccc(Nc2c3ccccc3nc3ccccc23)cc1	-13	-14%	-18%	i	i
